Assay [1] can be described thus: P-glycoprotein substrates identified in KB-8-5-11 adenocarcinoma cell line, qHTS therapeutic library screen (AID 1346987). Further: nearly all actives have a fitted effect of over 65% in size. The gist of the method:
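In this qHTS, P-gp-rich KB-8-5-11 cells received library compounds across a concentration range. Viability was quantified by luminescence after 72 h at 37 degree C.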

The nature of assay [2]: NS1 protein of Zika virus - qHTS assay to identify small molecule inhibitors in human HEK 293 cells (AID 1347053).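 Further: series mostly up to about 46 µM; plate controls were infected untreated cells for no effect and uninfected cells for full effect; nearly all actives have a fitted effect of over 55% in size.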 The gist of the method: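 TR-FRET signal from two anti-ZIKV NS1 antibodies quantified NS1 in HEK 293 cells 24 h after MR766 infection at MOI = 0.5; compounds were added 1 h before virus. Uninfected cells and infected cells defined the NS1 normalization range.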

Assay [3] can be described thus: qHTS of pediatric cancer cell lines to identify multiple opportunities for drug repurposing: Primary screen for TC32 cells (AID 1347089). Further: on the % scale 0 is the no-effect control and ±100 the full control effect; nearly all actives have a fitted effect of over 60% in size. In short, it runs like this: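 A viability screen of TC32 cells was run over 48 h, with primary MIPE doses spanning 0.78 nM–46 µM and NPC doses 0.59 nM–46 µM. ATP luminescence (CellTiter-Glo) served as the read-out.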
(In general: qHTS replaces the single test concentration by a dilution series.)

The nature of assay [4]: qHTS of pediatric cancer cell lines to identify multiple opportunities for drug repurposing: Primary screen for DAOY cells (AID 1347090).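 Further: series mostly up to about 46 µM; plate controls were DMSO for no effect and bortezomib for full effect; nearly all actives have a fitted effect of over 55% in size.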 The gist of the method: (§1)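 Cell viability, CellTiter-Glo luminescence; 500-1,000 cells/well, 8- or 11-point titration, 48 h compound exposure at 37 degrees C, 5% CO2. Controls: DMSO neutral, bortezomib 2.3 µM final as positive.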
The nature of assay [5]: qHTS of pediatric cancer cell lines to identify multiple opportunities for drug repurposing: Primary screen for SJ-GBM2 cells (AID 1347091).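 Further: plate controls were DMSO neutral control for no effect and bortezomib for full effect.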 The gist of the method:
as §1

A short description of assay [6]: qHTS of pediatric cancer cell lines to identify multiple opportunities for drug repurposing: Primary screen for A673 cells (AID 1347092). Further: nearly all actives have a fitted effect of over 45% in size. Further: potency means the concentration at half of the fitted maximal effect. On activity change, negative = cytotoxic: on the % scale 0 is the no-effect control and ±100 the full control effect. The gist of the method:
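Titration-based qHTS on A673 cells: MIPE compounds spanned 11 points (0.78 nM to 46 µM final), NPC compounds 8 points (0.59 nM to 46 µM final). Viability after 48 h was measured by ATP luminescence.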

Records with an inconclusive call do not appear. Unmarked numbers belong to inactive results. Activity calls are given as the source filed them. The call rests on the fitted dose curve; in most records, active means well fitted curve in the direction sought with a large enough effect; inconclusive means small, poorly fitted or top-dose-only effect, or another doubt; inactive means no such curve, though single readings can be large; an effect the other way counts as inactive or inconclusive.

Regarding `C1N2CN3CN1CN(C2)C3`, the Potency entry in assay [1], in assay [2], in assay [3], in assay [4], in assay [5] and in assay [6] was “inactive” in each case.
For the molecule `CN(C(=O)C(Cl)Cl)c1ccc(OC(=O)c2ccco2)cc1`, the Potency entry in assay [1], in assay [2], in assay [3], in assay [4], in assay [5] and in assay [6] was “inactive” throughout.
`O=C(O)CCC(=O)OC[C@@H](NC(=O)C(Cl)Cl)[C@H](O)c1ccc([N+](=O)[O-])cc1`: the Potency entry in assay [1], in assay [2], in assay [3], in assay [4], in assay [5] and in assay [6] was “inactive” each time.
For the molecule `CC(C(=O)O)c1ccc(/C=C2\CCCCC2=O)cc1` (stereo not given), the Potency entry in assay [1], in assay [2], in assay [3], in assay [4], in assay [5] and in assay [6] was “inactive” throughout.
In the case of `CCOC(=O)Cn1cccc1-c1nc(-c2ccc(OC)cc2)c(-c2ccc(OC)cc2)s1`, the Potency entry in assay [1], in assay [2], in assay [3], in assay [4], in assay [5] and in assay [6] was “inactive” throughout.
Regarding `Cc1ccc(O)cc1`, the Potency result in assay [1], in assay [2], in assay [3], in assay [4], in assay [5] and in assay [6] was “inactive” each time.
For `Cc1cccc(C)c1NC(=O)c1cc(S(N)(=O)=O)c(Cl)cc1O`, the Potency entry in assay [1], in assay [2], in assay [3], in assay [4], in assay [5] and in assay [6] was “inactive” each time.
For the molecule `Brc1ccccc1-c1ccccc1`, the Potency result in assay [1], in assay [2], in assay [3], in assay [4], in assay [5] and in assay [6] was “inactive” in each case.
On to `C[N+]1(C)CCC(OC(=O)C(O)(c2ccccc2)C2CCCC2)C1` (stereo not given), for which the Potency entry in assay [1], in assay [2], in assay [3], in assay [4], in assay [5] and in assay [6] was “inactive” in each case.
On to `Cc1ncc(CO)c(CO)c1O`, for which the Potency entry in assay [1], in assay [2], in assay [3], in assay [4], in assay [5] and in assay [6] was “inactive” in each case.
As to `COC(=O)c1c(Cl)c(Cl)c(C(=O)OC)c(Cl)c1Cl`, the Potency entry in assay [1], in assay [2], in assay [3], in assay [4], in assay [5] and in assay [6] was “inactive” in each case.
Consider `CC(C)C[C@H](NC(=O)CNC(=O)[C@H](Cc1ccc(O)cc1)NC(=O)[C@H](CO)NC(=O)[C@H](Cc1c[nH]c2ccccc12)NC(=O)[C@H](Cc1cnc[nH]1)NC(=O)[C@@H]1CCC(=O)N1)C(=O)N[C@@H](CCCN=C(N)N)C(=O)N1CCC[C@H]1C(=O)NCC(N)=O` (stereo in doubt), for which the Potency entry in assay [1], in assay [2], in assay [3], in assay [4], in assay [5] and in assay [6] was “inactive” in each case.
Turning to `CC1CN(c2cc3c(cc2F)c(=O)c(C(=O)O)cn3-c2ccc(F)cc2F)CCN1` (stereo not given), the Potency result in assay [1] was “inactive”. For the same molecule, in assay [2], the activity change, negative = inhibition is -15.5% [at 4.81 µM]. Besides, the activity change, negative = cytotoxic was -4% [at 4.81 µM] in assay [3], 0.682% [at 4.84 µM] in assay [4], 78.3% [at 4.84 µM] in assay [5] and -9.43% [at 4.84 µM] in assay [6].
`CN1C(=O)CC(C)(c2ccccc2)C1=O` (stereo not given): the Potency result in assay [1], in assay [2], in assay [3], in assay [4], in assay [5] and in assay [6] was “inactive” in each case.
`c1ccc2occc2c1`: the Potency result in assay [1], in assay [2], in assay [3], in assay [4], in assay [5] and in assay [6] was “inactive” in each case.
As to `Cc1ccccc1C(=O)N1CC/C(=N\OS(=O)(=O)O)c2ccc(Cl)cc21`, the Potency result in assay [1], in assay [2], in assay [3], in assay [4], in assay [5] and in assay [6] was “inactive” each time.
Consider `CCNC(=O)NCCCOc1cccc(CN2CCCCC2)c1`, for which the Potency result in assay [1], in assay [2], in assay [3], in assay [4], in assay [5] and in assay [6] was “inactive” in each case.
In the case of `CC(C)=CCC/C(C)=C/CC/C(C)=C/CCC(=O)OC/C=C(\C)CCC=C(C)C`, the Potency result in assay [1], in assay [2], in assay [3], in assay [4], in assay [5] and in assay [6] was “inactive” each time.
As for `C[N+]1(CC2COC(c3ccccc3)(c3ccccc3)O2)CCCCC1` (stereo not given), the Potency result in assay [1], in assay [2], in assay [3], in assay [4], in assay [5] and in assay [6] was “inactive” each time.
As for `O=C(O)[C@@H](O)[C@H](O)[C@H](O)[C@@H](O)C(=O)O`, the Potency result in assay [1], in assay [2], in assay [3], in assay [4], in assay [5] and in assay [6] was “inactive” in each case.
On to `CN1[C@@H]2CC[C@H]1CC(NC(=O)n1c(=O)[nH]c3ccccc31)C2` (stereo not given in full), for which the Potency entry in assay [1], in assay [2], in assay [3], in assay [4], in assay [5] and in assay [6] was “inactive” in each case.
For `CO[C@@]1(NC(=O)CSC[C@@H](N)C(=O)O)C(=O)N2C(C(=O)O)=C(CSc3nnnn3C)CS[C@@H]21`, the Potency entry in assay [1], in assay [2], in assay [3], in assay [4], in assay [5] and in assay [6] was “inactive” each time.
As for `CN1CCC(Nc2ncc3ncnc(Nc4ccc(F)c(Cl)c4)c3n2)CC1`, the Potency entry in assay [1], in assay [3], in assay [4] and in assay [5] was “inactive” in each case. For the same molecule, in assay [6], the Potency was 21.1 µM (active).
On to `CCCC(=O)c1cc(O)c(O)cc1O`, for which the Potency entry in assay [1], in assay [2], in assay [3] and in assay [4] was “inactive” each time. The Potency in assay [6] is 12.2 µM (active).
In the case of `O=C(COCCOCCOCC(=O)Nc1c(I)cc(I)c(C(=O)O)c1I)Nc1c(I)cc(I)c(C(=O)O)c1I`, the Potency entry in assay [1], in assay [2], in assay [3], in assay [5] and in assay [6] was “inactive” each time.
`CCOC(=O)OCC/C(SC(=O)OCC)=C(\C)N(C=O)Cc1cnc(C)nc1N`: the Potency entry in assay [1], in assay [2], in assay [4], in assay [5] and in assay [6] was “inactive” each time.
As to `CCOC(=O)NNc1ccc(N(CC)CC(C)O)nn1` (stereo not given), the Potency result in assay [1], in assay [2], in assay [4], in assay [5] and in assay [6] was “inactive” throughout.
As to `O=C(O)/C=C(\CC(=O)O)C(=O)O`, the Potency result in assay [1], in assay [2], in assay [4], in assay [5] and in assay [6] was “inactive” throughout.
On to `Oc1ccc(CCNCCCCCCNCCc2ccccc2)cc1O`, for which the Potency entry in assay [1], in assay [2] and in assay [4] was “inactive” throughout.
Turning to `CC(C)(C)C(=O)OCOC(=O)C1N2C(=O)CC2S(=O)(=O)C1(C)C` (stereo not given), the Potency result in assay [1], in assay [2], in assay [3], in assay [5] and in assay [6] was “inactive” in each case.

The values above are taken from PubChem BioAssay (NCATS).
